# In publication PMC11006913:
# Positions count from the first letter of the chain named.
# Legend:
# Assay in all cases: PBM; 200 nM protein, PBS
# Conditions in all cases: dsDNA, one strand shown
# [1] = molecular target: T1, VENTX (Homo sapiens, UniProt O95231 78-163, R121Q)
# T1 sequence: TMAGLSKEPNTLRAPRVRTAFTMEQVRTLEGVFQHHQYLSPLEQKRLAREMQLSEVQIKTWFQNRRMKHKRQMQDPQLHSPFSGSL
# [2] = molecular target: HOXC9 (Homo sapiens, UniProt P31274 178-260, K195R)
# [3] = molecular target: T2, VENTX (Homo sapiens, UniProt O95231 78-163)
# T2 sequence: T1 sequence with Q44R
# [4] = molecular target: T3, VENTX (Homo sapiens, UniProt O95231 78-163, Y115F)
# T3 sequence: T1 sequence with Y38F, Q44R
# [5] = molecular target: HOXC9 (Homo sapiens, UniProt P31274 178-260)
# Chain of HOXC9 (Homo sapiens, UniProt P31274 178-260) (P31274 178-260): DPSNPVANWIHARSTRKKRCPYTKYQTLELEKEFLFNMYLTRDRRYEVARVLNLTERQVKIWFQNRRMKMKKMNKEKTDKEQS
# [6] = molecular target: HOXC9 (Homo sapiens, UniProt P31274 178-260, R193K)
# Chain of HOXC9 (Homo sapiens, UniProt P31274 178-260, R193K) (P31274 178-260 R193K): as the sequence (P31274 178-260) above, with R16K counted along it
# [7] = molecular target: HOXC9 (Homo sapiens, UniProt P31274 178-260, R222W)
# Chain of HOXC9 (Homo sapiens, UniProt P31274 178-260, R222W) (P31274 178-260 R222W): as the sequence (P31274 178-260) above, with R45W counted along it
# [8] = molecular target: PITX2 (Homo sapiens, UniProt Q99697 72-157)
# [9] = molecular target: HOXD13 (Homo sapiens, UniProt P35453 263-343, T313R)
# Chain of HOXD13 (Homo sapiens, UniProt P35453 263-343, T313R) (P35453 263-343 T313R): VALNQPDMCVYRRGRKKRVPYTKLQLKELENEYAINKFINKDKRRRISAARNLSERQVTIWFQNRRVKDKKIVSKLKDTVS
# [10] = molecular target: HOXD13 (Homo sapiens, UniProt P35453 263-343)
# Chain of HOXD13 (Homo sapiens, UniProt P35453 263-343) (P35453 263-343): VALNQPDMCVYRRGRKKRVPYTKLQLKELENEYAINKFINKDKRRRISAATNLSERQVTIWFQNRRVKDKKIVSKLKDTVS
# [11] = molecular target: HOXD13 (Homo sapiens, UniProt P35453 263-343, T313A)
# Chain of HOXD13 (Homo sapiens, UniProt P35453 263-343, T313A) (P35453 263-343 T313A): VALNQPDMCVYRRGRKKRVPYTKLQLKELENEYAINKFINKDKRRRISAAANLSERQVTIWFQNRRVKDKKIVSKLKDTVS
# [12] = molecular target: HOXA4 (Homo sapiens, UniProt Q00056 201-287, W262R)
# Chain of HOXA4 (Homo sapiens, UniProt Q00056 201-287, W262R) (Q00056 201-287 W262R): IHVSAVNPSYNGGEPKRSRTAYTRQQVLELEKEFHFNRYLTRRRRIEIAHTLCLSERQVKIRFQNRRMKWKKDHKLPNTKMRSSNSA
# [13] = molecular target: PRRX1 (Homo sapiens, UniProt P54821 80-166, F113S)
# Chain of PRRX1 (Homo sapiens, UniProt P54821 80-166, F113S) (P54821 80-166 F113S): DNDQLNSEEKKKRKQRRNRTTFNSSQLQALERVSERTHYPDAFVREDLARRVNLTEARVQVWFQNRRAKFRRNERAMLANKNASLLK
# [14] = molecular target: HOXA4 (Homo sapiens, UniProt Q00056 201-287, R217L)
# Chain of HOXA4 (Homo sapiens, UniProt Q00056 201-287, R217L) (Q00056 201-287 R217L): as the sequence (Q00056 201-287 W262R) above, with R17L, R62W counted along it
# [15] = molecular target: HOXA4 (Homo sapiens, UniProt Q00056 201-287)
# Chain of HOXA4 (Homo sapiens, UniProt Q00056 201-287) (Q00056 201-287): as the sequence (Q00056 201-287 W262R) above, with R62W counted along it
# [16] = molecular target: HOXA4 (Homo sapiens, UniProt Q00056 201-287, W262F)
# Chain of HOXA4 (Homo sapiens, UniProt Q00056 201-287, W262F) (Q00056 201-287 W262F): as the sequence (Q00056 201-287 W262R) above, with R62F counted along it
# [17] = molecular target: PRRX1 (Homo sapiens, UniProt P54821 80-166)
# Chain of PRRX1 (Homo sapiens, UniProt P54821 80-166) (P54821 80-166): as the sequence (P54821 80-166 F113S) above, with S34F counted along it
# [18] = molecular target: ALX4 (Homo sapiens, UniProt Q9H161 200-286)
# Chain of ALX4 (Homo sapiens, UniProt Q9H161 200-286) (Q9H161 200-286): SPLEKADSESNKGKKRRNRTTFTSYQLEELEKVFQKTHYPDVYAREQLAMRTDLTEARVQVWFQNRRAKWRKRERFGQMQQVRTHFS
# [19] = molecular target: ALX4 (Homo sapiens, UniProt Q9H161 200-286, Q225E)
# Chain of ALX4 (Homo sapiens, UniProt Q9H161 200-286, Q225E) (Q9H161 200-286 Q225E): as the sequence (Q9H161 200-286) above, with Q26E counted along it
# [20] = molecular target: T4, NKX2-6 (Homo sapiens, UniProt A6NCS4 118-204)
# T4 sequence: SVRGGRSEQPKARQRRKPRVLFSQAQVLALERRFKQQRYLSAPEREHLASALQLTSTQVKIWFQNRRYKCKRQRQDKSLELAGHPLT
# [21] = molecular target: T5, NKX2-6 (Homo sapiens, UniProt A6NCS4 118-204, F151L)
# T5 sequence: T4 sequence with F34L
# Chain of HOXC9 (Homo sapiens, UniProt P31274 178-260, K195R) (P31274 178-260 K195R): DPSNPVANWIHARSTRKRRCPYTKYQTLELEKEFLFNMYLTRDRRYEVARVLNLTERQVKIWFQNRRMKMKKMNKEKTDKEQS
sequence,measurement,setting,value
CCGTCCGC,binding signal,[1],"7.99 upbm affinity estimate (log intensity, higher = more binding, comparable within an allelic series)"
same,binding signal,[2],"9.35 upbm affinity estimate (log intensity, higher = more binding, comparable within an allelic series)"
same,binding signal,[3],"8.02 upbm affinity estimate (log intensity, higher = more binding, comparable within an allelic series)"
same,binding signal,[4],"7.93 upbm affinity estimate (log intensity, higher = more binding, comparable within an allelic series)"
same,binding signal,[5],"9.48 upbm affinity estimate (log intensity, higher = more binding, comparable within an allelic series)"
same,binding signal,[6],"9.36 upbm affinity estimate (log intensity, higher = more binding, comparable within an allelic series)"
same,binding signal,[7],"9.54 upbm affinity estimate (log intensity, higher = more binding, comparable within an allelic series)"
CGGGCACG,binding signal,[1],"7.97 upbm affinity estimate (log intensity, higher = more binding, comparable within an allelic series)"
same,binding signal,[2],"9.61 upbm affinity estimate (log intensity, higher = more binding, comparable within an allelic series)"
same,binding signal,[3],"7.98 upbm affinity estimate (log intensity, higher = more binding, comparable within an allelic series)"
same,binding signal,[4],"8.07 upbm affinity estimate (log intensity, higher = more binding, comparable within an allelic series)"
same,binding signal,[5],"9.57 upbm affinity estimate (log intensity, higher = more binding, comparable within an allelic series)"
same,binding signal,[8],"8.22 upbm affinity estimate (log intensity, higher = more binding, comparable within an allelic series)"
same,binding signal,[6],"9.49 upbm affinity estimate (log intensity, higher = more binding, comparable within an allelic series)"
same,binding signal,[7],"9.66 upbm affinity estimate (log intensity, higher = more binding, comparable within an allelic series)"
CTGGGACC,binding signal,[1],"8.08 upbm affinity estimate (log intensity, higher = more binding, comparable within an allelic series)"
same,binding signal,[2],"9.45 upbm affinity estimate (log intensity, higher = more binding, comparable within an allelic series)"
same,binding signal,[3],"8.05 upbm affinity estimate (log intensity, higher = more binding, comparable within an allelic series)"
same,binding signal,[4],"8.06 upbm affinity estimate (log intensity, higher = more binding, comparable within an allelic series)"
same,binding signal,[5],"9.59 upbm affinity estimate (log intensity, higher = more binding, comparable within an allelic series)"
same,binding signal,[6],"9.43 upbm affinity estimate (log intensity, higher = more binding, comparable within an allelic series)"
same,binding signal,[7],"9.65 upbm affinity estimate (log intensity, higher = more binding, comparable within an allelic series)"
CCCCTCCC,binding signal,[1],"8.02 upbm affinity estimate (log intensity, higher = more binding, comparable within an allelic series)"
same,binding signal,[2],"9.65 upbm affinity estimate (log intensity, higher = more binding, comparable within an allelic series)"
same,binding signal,[3],"7.87 upbm affinity estimate (log intensity, higher = more binding, comparable within an allelic series)"
same,binding signal,[4],"8.02 upbm affinity estimate (log intensity, higher = more binding, comparable within an allelic series)"
same,binding signal,[5],"9.76 upbm affinity estimate (log intensity, higher = more binding, comparable within an allelic series)"
same,binding signal,[9],"9.44 upbm affinity estimate (log intensity, higher = more binding, comparable within an allelic series)"
same,binding signal,[6],"9.62 upbm affinity estimate (log intensity, higher = more binding, comparable within an allelic series)"
same,binding signal,[10],"9.54 upbm affinity estimate (log intensity, higher = more binding, comparable within an allelic series)"
same,binding signal,[11],"9.62 upbm affinity estimate (log intensity, higher = more binding, comparable within an allelic series)"
same,binding signal,[7],"9.53 upbm affinity estimate (log intensity, higher = more binding, comparable within an allelic series)"
CCCTTCCG,binding signal,[1],"8.08 upbm affinity estimate (log intensity, higher = more binding, comparable within an allelic series)"
same,binding signal,[12],"9.79 upbm affinity estimate (log intensity, higher = more binding, comparable within an allelic series)"
same,binding signal,[3],"8.37 upbm affinity estimate (log intensity, higher = more binding, comparable within an allelic series)"
same,binding signal,[13],"9.35 upbm affinity estimate (log intensity, higher = more binding, comparable within an allelic series)"
same,binding signal,[4],"8.15 upbm affinity estimate (log intensity, higher = more binding, comparable within an allelic series)"
same,binding signal,[14],"9.96 upbm affinity estimate (log intensity, higher = more binding, comparable within an allelic series)"
same,binding signal,[15],"10 upbm affinity estimate (log intensity, higher = more binding, comparable within an allelic series)"
same,binding signal,[16],"10 upbm affinity estimate (log intensity, higher = more binding, comparable within an allelic series)"
same,binding signal,[17],"9.49 upbm affinity estimate (log intensity, higher = more binding, comparable within an allelic series)"
CCCCATGC,binding signal,[1],"8.07 upbm affinity estimate (log intensity, higher = more binding, comparable within an allelic series)"
same,binding signal,[2],"9.5 upbm affinity estimate (log intensity, higher = more binding, comparable within an allelic series)"
same,binding signal,[3],"8.26 upbm affinity estimate (log intensity, higher = more binding, comparable within an allelic series)"
same,binding signal,[4],"8.2 upbm affinity estimate (log intensity, higher = more binding, comparable within an allelic series)"
same,binding signal,[5],"9.6 upbm affinity estimate (log intensity, higher = more binding, comparable within an allelic series)"
same,binding signal,[6],"9.46 upbm affinity estimate (log intensity, higher = more binding, comparable within an allelic series)"
same,binding signal,[7],"9.63 upbm affinity estimate (log intensity, higher = more binding, comparable within an allelic series)"
CCTCGTTA,binding signal,[1],"10.3 upbm affinity estimate (log intensity, higher = more binding, comparable within an allelic series)"
CGGAGGGA,binding signal,[1],"8.11 upbm affinity estimate (log intensity, higher = more binding, comparable within an allelic series)"
same,binding signal,[12],"9.84 upbm affinity estimate (log intensity, higher = more binding, comparable within an allelic series)"
same,binding signal,[2],"9.42 upbm affinity estimate (log intensity, higher = more binding, comparable within an allelic series)"
same,binding signal,[3],"7.97 upbm affinity estimate (log intensity, higher = more binding, comparable within an allelic series)"
same,binding signal,[18],"7.87 upbm affinity estimate (log intensity, higher = more binding, comparable within an allelic series)"
same,binding signal,[4],"8.17 upbm affinity estimate (log intensity, higher = more binding, comparable within an allelic series)"
same,binding signal,[19],"8.03 upbm affinity estimate (log intensity, higher = more binding, comparable within an allelic series)"
same,binding signal,[14],"9.72 upbm affinity estimate (log intensity, higher = more binding, comparable within an allelic series)"
same,binding signal,[5],"9.45 upbm affinity estimate (log intensity, higher = more binding, comparable within an allelic series)"
same,binding signal,[20],"9.02 upbm affinity estimate (log intensity, higher = more binding, comparable within an allelic series)"
same,binding signal,[6],"9.42 upbm affinity estimate (log intensity, higher = more binding, comparable within an allelic series)"
same,binding signal,[15],"9.76 upbm affinity estimate (log intensity, higher = more binding, comparable within an allelic series)"
same,binding signal,[21],"9.3 upbm affinity estimate (log intensity, higher = more binding, comparable within an allelic series)"
same,binding signal,[7],"9.69 upbm affinity estimate (log intensity, higher = more binding, comparable within an allelic series)"
same,binding signal,[16],"9.79 upbm affinity estimate (log intensity, higher = more binding, comparable within an allelic series)"
